Measured values taken from the supplement of paper PMC10127200.
Where a name gives a salt, the structure may show the parent alone.

Key:
Test in all cases: Euclidean distance of Cell Painting phenotypic profile (signed KS, 77 features) to DMSO centroid (dimensionless distance); 5 or 10 uM (library dependent); higher = stronger phenotypic change vs DMSO (phenoactivity)
Conditions in all cases: 48 h
786-O = system: 786-O
Method in brief: (§1)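 Phenoactivity is computed as Euclidean distance to the median vehicle profile. The profiles, drawn from 77 Harmony features scored as signed Kolmogorov-Smirnov statistics versus same-plate vehicle wells, were corrected for plate position, correlation-weighted and replicate-averaged at the top dose. Stained cells were imaged confocally at 20X (9 fields/well) after 48 h with library compounds at 10 or 5 uM, 0.1% DMSO final, in five cancer lines and a healthy fibroblast line.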

A549 = system: A549
Method in brief: as §1

DU145 = system: DU145
Method in brief: as §1

FB = system: FB
Method in brief: as §1

HEPG2 = system: HEPG2
Method in brief: as §1

OVCAR4 = system: OVCAR4
Method in brief: as §1

SMILES | Euclidean distance (786-O) | Euclidean distance (A549) | Euclidean distance (DU145) | Euclidean distance (FB) | Euclidean distance (HEPG2) | Euclidean distance (OVCAR4)
O=C(COc1ccc(C(=O)c2ccccc2)cc1)NC1CCN(Cc2ccccc2)CC1 [AdipoRon] | 0.958 | 0.958 | 0.661 | 0.817 | 1.11 | 0.793
O=C(NCCN1CCOCC1)Nc1nc2ccc(Sc3nnc4ccc(-c5ccc(F)cc5)nn34)cc2s1 | 1.21 | 1.01 | 1.2 | 1.23 | 0.646 | 1.15
Clc1ccc(C(Cn2ccnc2)OCc2c(Cl)cccc2Cl)c(Cl)c1 (configuration not stated) [Isoconazole nitrate] | 1.02 | 0.91 | 1.26 | 0.868 | 0.714 | 1.04
C[C@]1(Cn2ccnn2)[C@H](C(=O)O)N2C(=O)C[C@H]2S1(=O)=O [Tazobactam] | 0.708 | 0.639 | 0.78 | 0.984 | 0.41 | 0.673
CO[C@H]1C[C@@H]2CC[C@@H](C)[C@@](O)(O2)C(=O)C(=O)N2CCCC[C@H]2C(=O)O[C@H]([C@H](C)C[C@@H]2CC[C@@H](OP(C)(C)=O)[C@H](OC)C2)CC(=O)[C@H](C)/C=C(\C)[C@@H](O)[C@@H](OC)C(=O)[C@H](C)C[C@H](C)/C=C/C=C/C=C/1C [Ridaforolimus (Deforolimus. MK-8669)] | 2.74 | 1.98 | 1.3 | 2.88 | 1.37 | 2.04
CC(C)OC(=O)CCC/C=C\C[C@@H]1[C@@H](/C=C/C(F)(F)COc2ccccc2)[C@H](O)C[C@@H]1O [Tafluprost] | 1.72 | 1.49 | 0.876 | 1.25 | 0.711 | 0.833
CC(C(=O)O)c1ccc2c(c1)CC(=O)c1ccccc1S2 (configuration not stated) [Zaltoprofen] | 1.08 | 1.02 | 1.23 | 0.873 | 0.423 | 1.24
CC(C)(CO)[C@@H](O)C(=O)NCCC(=O)NCCSSCCNC(=O)CCNC(=O)[C@H](O)C(C)(C)CO [D-Pantethine] | 1.1 | 1.2 | 0.679 | 1 | 0.969 | 1.35
O=C(O)COc1nn(Cc2ccccc2)c2ccccc12 [Bendazac] | 1.07 | 0.905 | 1.13 | 1.39 | 0.558 | 1.32
O=C1NC(=O)C(c2ccccc2[N+](=O)[O-])=C1Nc1ccc(O)c(Cl)c1 | 1.2 | 0.916 | 0.978 | 0.936 | 0.886 | 1.1
CN(C)CCC=C1c2ccccc2C=Cc2ccccc21 [Cyclobenzaprine HCl] | 1.1 | 1.26 | 1.14 | 1.88 | 1.52 | 1.16
CS(=O)(=O)Nc1cc2occ(NC=O)c(=O)c2cc1Oc1ccccc1 [Iguratimod] | 0.942 | 0.587 | 2.23 | 1.05 | 0.878 | 0.85
CC1=C(C(=O)OCCN(Cc2ccccc2)c2ccccc2)C(c2cccc([N+](=O)[O-])c2)C(P2(=O)OCC(C)(C)CO2)=C(C)N1 (configuration not stated) [Efonidipine] | 1.73 | 1.93 | 1.02 | 0.739 | 0.968 | 0.999
CN1CCN(Cc2ccc(Nc3ncc(Cl)c(Nc4ccccc4S(=O)(=O)N(C)C)n3)cc2)CC1 | 3.04 | 3.57 | 3.22 | 2.93 | 2.81 | 3.88
Cc1cc(CC(C)CC(C)(C)C)n(O)c(=O)c1 (configuration not stated) [Piroctone Olamine] | 2.93 | 3.56 | 4.37 | 3.73 | 3.88 | 4.49
COC(=O)Nc1nc2cc([S+]([O-])c3ccccc3)ccc2[nH]1 (configuration not stated) [Oxfendazole] | 1.09 | 0.692 | 1.08 | 0.801 | 1.42 | 1.12
C=C(C)[C@@H]1CC[C@]2(C(=O)O)CC[C@]3(C)[C@H](CC[C@@H]4[C@@]5(C)CC[C@H](O)C(C)(C)[C@@H]5CC[C@]43C)[C@@H]12 [Betulinic acid] | 1 | 0.893 | 0.693 | 0.844 | 0.744 | 0.866
Clc1ccccc1CN1CCc2sccc2C1 [Ticlopidine HCl] | 1.29 | 1.12 | 1.3 | 1.59 | 0.746 | 1.56
C#CCN[C@@H]1CCc2ccccc21 [Rasagiline Mesylate] | 1.19 | 0.608 | 0.782 | 0.686 | 1.01 | 1.18
NC(=N\CCCCCC/N=C(N)/N=C(\N)Nc1ccc(Cl)cc1)/N=C(\N)Nc1ccc(Cl)cc1 [Chlorhexidine diacetate] | 2.69 | 4.3 | 3.46 | 2.04 | 3.03 | 3.25
CC(=O)N1CCN(c2ccc(OCC3COC(Cn4ccnc4)(c4ccc(Cl)cc4Cl)O3)cc2)CC1 (configuration not stated) [Ketoconazole] | 1.55 | 0.896 | 2.29 | 0.789 | 0.391 | 0.644
Cn1cc(-c2ccc3ncc(Cc4ccc5ncccc5c4)n3n2)cn1 | 1.26 | 0.825 | 0.747 | 0.784 | 1.92 | 1.31
CCOC(=O)c1ccc(N2NC(=O)C(=Cc3ccc([N+](=O)[O-])o3)C2=O)cc1 | 1.51 | 1.47 | 1.17 | 0.999 | 0.851 | 1.17
NCCCC[C@H](NC(=O)[C@@H]1CCCN1C(=O)[C@@H]1CSSC[C@H](NC(=O)CNC(=O)CNC(=O)CN)C(=O)N[C@@H](Cc2ccc(O)cc2)C(=O)N[C@@H](Cc2ccccc2)C(=O)N[C@@H](CCC(N)=O)C(=O)N[C@@H](CC(N)=O)C(=O)N1)C(=O)NCC(N)=O [Terlipressin Acetate] | 1.69 | 0.833 | 1.36 | 0.976 | 0.531 | 1.15

SMILES | Euclidean distance (786-O) | Euclidean distance (A549) | Euclidean distance (DU145) | Euclidean distance (FB) | Euclidean distance (HEPG2) | Euclidean distance (OVCAR4)
CC(C)NCC(O)COc1cccc2ccccc12 (configuration not stated) [Propranolol HCl] | 1.23 | 0.818 | 0.949 | 0.645 | 0.798 | 1.01
COc1cc(NS(C)(=O)=O)ccc1Nc1c2ccccc2nc2ccccc12 [Amsacrine hydrochloride] | 3.5 | 3.49 | 4.13 | 3.04 | 3.28 | 3.46
Cn1cc(/C=C/C(=O)c2cccc(F)c2)cc1/C=C/C(=O)NO | 1.27 | 1.61 | 0.756 | 1.27 | 0.359 | 0.539
CCCCOc1ccc(C(=O)CCN2CCCCC2)cc1 [Dyclonine HCl] | 1.45 | 0.937 | 1.42 | 0.997 | 1.96 | 0.828
COc1cc(/C=C/C(=O)O)ccc1O [Sodium ferulate] | 1.56 | 1.15 | 1.14 | 1.08 | 1.11 | 1.46
NC[C@H]1CC[C@H](C(=O)O)CC1 [Tranexamic Acid] | 1.31 | 0.903 | 0.735 | 0.672 | 1.31 | 1.09
N[C@@H](CCC(=O)O)C(=O)O [(S)-Glutamic acid] | 1.39 | 0.982 | 1.47 | 0.799 | 0.834 | 1.57
CC[C@H]1OC(=O)C[C@@H](O)[C@H](C)[C@@H](O[C@@H]2O[C@H](C)[C@@H](O)[C@H](N(C)C)[C@H]2O)[C@@H](CCN2C[C@H](C)C[C@H](C)C2)C[C@@H](C)C(=O)/C=C/C(C)=C/[C@@H]1CO[C@@H]1O[C@H](C)[C@@H](O)[C@@H](OC)[C@H]1OC [Tilmicosin] | 0.767 | 0.579 | 0.777 | 0.841 | 1.09 | 0.801
NC(=O)[C@@H](CCC(F)(F)F)N(Cc1ccc(-c2ncon2)cc1F)S(=O)(=O)c1ccc(Cl)cc1 | 2.13 | 1.14 | 1.04 | 2.28 | 1.48 | 0.855
CCCCC(=O)O[C@]1(C(=O)CO)[C@@H](C)C[C@H]2[C@@H]3CCC4=CC(=O)C=C[C@]4(C)[C@@]3(F)[C@@H](O)C[C@@]21C [Betamethasone Valerate] | 1.33 | 1.98 | 2.2 | 1.71 | 0.591 | 2.13
CCN1CCN(Cc2ccc(Nc3ncc(F)c(-c4cc(F)c5nc(C)n(C(C)C)c5c4)n3)nc2)CC1 [Abemaciclib] | 4.11 | 4.37 | 3.65 | 4.04 | 3.81 | 3.89
O=C(CCCCCCC(=O)NO)NO [Suberohydroxamic acid] | 1.22 | 1.22 | 1.18 | 2.06 | 1.84 | 1.28
CS(=O)(=O)c1cccc(C[C@H](NC(=O)c2c(Cl)cc3c(c2Cl)CCN(C(=O)c2ccc4ccoc4c2)C3)C(=O)O)c1 [Lifitegrast] | 1.08 | 0.823 | 1.53 | 1.16 | 0.431 | 1.27
N[C@@H]1c2cccnc2[C@H](OC(=O)N2CCC(n3c(=O)[nH]c4ncccc43)CC2)CC[C@H]1c1cccc(F)c1F | 1.04 | 0.68 | 0.986 | 1.29 | 0.768 | 1.31
COc1cc(C(=O)NCc2ccc(OCCN(C)C)cc2)cc(OC)c1OC [Tribenzagan Hydrochloride] | 1.18 | 1.99 | 1.05 | 1.12 | 1.07 | 1.09
C=C1/C(=C\C=C2/CCC[C@]3(C)[C@@H]([C@H](C)CCCC(C)(C)O)CC[C@@H]23)C[C@@H](O)C[C@@H]1O [Calcitriol] | 1.91 | 1.1 | 1.24 | 2.23 | 0.859 | 1.36
c1ccc(-c2ccc(C(c3ccccc3)n3ccnc3)cc2)cc1 (configuration not stated) [Bifonazole] | 1.54 | 1.43 | 1.19 | 1.17 | 0.639 | 1.31
Oc1nc(-c2ccc(C(F)(F)F)cc2)nc2c1CSCC2 | 0.915 | 1.5 | 1.11 | 0.913 | 0.766 | 1.15
CC(C(=O)O)c1cccc(C(=O)c2ccccc2)c1 (configuration not stated) [Ketoprofen] | 1.28 | 0.765 | 2.29 | 0.989 | 0.77 | 1.42
C[C@@]12C[C@@]3(O)O[C@@H](O1)[C@]1(COC(=O)c4ccccc4)[C@H]3C[C@@]12O[C@@H]1O[C@H](CO)[C@@H](O)[C@H](O)[C@H]1O [Paeoniflorin] | 1.19 | 0.375 | 0.983 | 0.985 | 0.474 | 1.17
Cc1nc(C)c(Cl)c(O)c1Cl [Clopidol] | 0.853 | 1.1 | 0.432 | 1.15 | 0.83 | 1.61
COc1nc(C)cnc1NS(=O)(=O)c1cccnc1-c1ccc(-c2nnco2)cc1 [Zibotentan (ZD4054)] | 1.49 | 0.567 | 0.656 | 0.844 | 1.11 | 0.898
CN[C@@H](C)C(=O)N[C@H]1CN(C(=O)CC(C)C)CC[C@H]2CC[C@@H](C(=O)NC(c3ccccc3)c3ccccc3)N2C1=O | 1.44 | 1.35 | 0.871 | 0.766 | 0.91 | 1.24
